From PubChem BioAssay AID1159580 (chemical genetic matrix, 2015)
The whole screen tested about 5,500 compounds, of which about 2,000 (36%) were called active. Not shown: some 18% with an inconclusive outcome. Rule as the data show it: active = normalized growth mostly below about 0.91 (no sharp cut-off); inconclusive = no clear call, values can overlap the other calls; inactive = mostly above about 0.92. This is one part of the list.

Assay: chemical genetic growth profiling, strain panel (AID 1159580);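 also: tested at 20 µM; growth read once vehicle control cultures reached saturation at 30 °C; 1 = growth at the plate median or of vehicle wells; lower values mean less growth of the strain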
Details: S. cerevisiae deletion strains, growth OD

Measured: normalized growth

CC(C)(C)[C@]1(O)CCN2C[C@H]3c4ccccc4CCc4cccc(c43)[C@@H]2C1
inactive: locus YAL040C, strain CLN3, stronger effect = lower value 0.999 | locus YDR363W, strain ESC2, stronger effect = lower value 0.994 | locus YER002W, strain NOP16, stronger effect = lower value 0.993 | locus YMR263W, strain SAP30, stronger effect = lower value 1 | locus YNL128W, strain TEP1, stronger effect = lower value 1.01 | locus YNL175C, strain NOP13, stronger effect = lower value 1.03 | locus YNL197C, strain WHI3, stronger effect = lower value 1.02 | locus YNL224C, strain SQS1, stronger effect = lower value 1.02 | locus YNL322C, strain KRE1, stronger effect = lower value 1.01 | locus YOR083W, strain WHI5 (second series), stronger effect = lower value 1.05

OC[C@@H](O)[C@H](O)[C@@H](O)[C@H](O)CO
inactive: locus YHR030C, strain SLT2, stronger effect = lower value 0.974 | locus YHR079C, strain IRE1, stronger effect = lower value 0.995 | locus YJL095W, strain BCK1, stronger effect = lower value 1 | locus YJR066W, strain TOR1, stronger effect = lower value 0.936 | locus YLR113W, strain HOG1, stronger effect = lower value 0.959 | locus YNL183C, strain NPR1, stronger effect = lower value 0.941 | locus YOR231W, strain MKK1, stronger effect = lower value 0.991 | locus YPL256C, strain CLN2, stronger effect = lower value 0.964
